Measurements taken from PubChem BioAssay.
Calls of active or inactive are those of the source.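 The calls were made as follows, unless noted: active = visually confirmed hit in the image check and inhibition above 20%; inconclusive = visually confirmed hit but inhibition not above 20%; inactive = no visual hit in the image check.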

Columns and labels:
[1] = inhibitors of TNFa-induced NFkB p65 translocation, primary screen, imaging, HUVEC, MLSMR starter and 10KST1 sets (AID 438;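 active = inhibition above 20% together with a positive visual image hit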;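 also: compound added about 3h40 before a 20 min TNFalpha stimulation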;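 as to inhibition: signal is the nuclear over cytoplasmic p65 intensity ratio per well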); conditions: HUVEC TNFa-induced p65 nuclear translocation; cell count: measured here: nuclei count (cytotoxicity indicator), at 2.08 µM; inhibition: at 2 µM, stronger effect = higher value, 0% TNFa-plus-vehicle, 100% no-TNFa wells
[2] = reduction of polyQ htt aggregates in cells – imaging, exon1htt(103Q)mCFP cells, high-content imaging, primary screen (AID 483;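 active = visual image review flags a hit and inhibition of aggregation exceeds 20%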;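 also: compound exposure lasted 3 days before fixation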;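 as to nuclei count: percent of the per-plate median nuclei count of sample wells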); conditions: exon1htt(103Q)mCFP cell line, aggregate imaging, at 2 µM; inhibition of aggregation: stronger effect = higher value; nuclei count: measured here: cell count, toxicity
[3] = endothelial E-selectin expression blockers – imaging, HUVEC, immunofluorescence, MLSMR starter and 10KST1 sets, primary screen (AID 487); conditions: HUVEC TNFalpha-induced E-selectin immunofluorescence imaging, at 2 µM; inhibition: stronger effect = higher value; nuclei count: measured here: cell number, toxicity;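 as to inhibition: signal is fraction of cell area covered by stained E-selectin grains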;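 as to nuclei count: 100% = median nuclei count of all wells on the same plate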
[4] = target: Voltage-gated potassium channel subunit beta-2 (Rattus norvegicus) (UniProt P62483); assay: inhibitors of rat Kvbeta2 reductase activity – biochemical, NADPH fluorescence, primary screen (AID 622;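 active = fluorescence slope higher than the sample average by over 3 SD, cut at about -0.22 in these data, passing the limit was not always enough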;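 also: slope of raw intensity against log time taken from 70 to 1610 s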); conditions: recombinant KvBeta, 4-cyanobenzaldehyde reduction, at 10 µM, stronger effect = higher value
Voltage-gated potassium channel subunit beta-2 (Rattus norvegicus), sequence (P62483 whole entry, looked up): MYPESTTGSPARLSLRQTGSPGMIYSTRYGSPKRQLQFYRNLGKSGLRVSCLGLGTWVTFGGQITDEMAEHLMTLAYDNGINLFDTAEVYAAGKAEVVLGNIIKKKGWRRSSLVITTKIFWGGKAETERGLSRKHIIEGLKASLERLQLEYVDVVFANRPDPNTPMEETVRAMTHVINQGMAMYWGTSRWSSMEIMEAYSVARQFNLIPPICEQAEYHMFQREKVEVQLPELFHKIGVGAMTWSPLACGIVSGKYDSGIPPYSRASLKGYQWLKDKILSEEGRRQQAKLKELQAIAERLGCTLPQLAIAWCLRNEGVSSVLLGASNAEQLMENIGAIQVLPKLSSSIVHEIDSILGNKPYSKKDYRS

[5] = target: Voltage-gated potassium channel subunit beta-2 (Rattus norvegicus) (UniProt P62483); assay: enhancers of rat Kvbeta2 NADPH turnover – biochemical, NADPH fluorescence, primary screen (AID 623;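 active = NADPH fluorescence slope more negative than the mean of all samples by about 3 SD, 99.7% confidence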;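 also: fluorescence intensity change per second fitted from 20 to 320 s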); conditions: Recombinant KvBeta, NADPH fluorescence decrease slope, 10 min; at 10 µM; stronger effect = lower value
[6] = target: Alpha-2C adrenergic receptor (Homo sapiens) (UniProt P18825); assay: compounds altering alpha2C-coupled GIRK flux – cell-based, HEK293 alpha2C/GIRK1/2, thallium flux, primary screen (AID 624;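 active = fluorescence slope after compound addition differing from the mean of all screened samples at 99.7% confidence, in either direction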;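 also: slope of fluorescence ratio to pre-addition baseline per second over 15 to 24 s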); conditions: thallium flux BTC fluorescence, at 10 µM, actives lie on both sides
Alpha-2C adrenergic receptor (Homo sapiens), sequence (P18825 whole entry, looked up): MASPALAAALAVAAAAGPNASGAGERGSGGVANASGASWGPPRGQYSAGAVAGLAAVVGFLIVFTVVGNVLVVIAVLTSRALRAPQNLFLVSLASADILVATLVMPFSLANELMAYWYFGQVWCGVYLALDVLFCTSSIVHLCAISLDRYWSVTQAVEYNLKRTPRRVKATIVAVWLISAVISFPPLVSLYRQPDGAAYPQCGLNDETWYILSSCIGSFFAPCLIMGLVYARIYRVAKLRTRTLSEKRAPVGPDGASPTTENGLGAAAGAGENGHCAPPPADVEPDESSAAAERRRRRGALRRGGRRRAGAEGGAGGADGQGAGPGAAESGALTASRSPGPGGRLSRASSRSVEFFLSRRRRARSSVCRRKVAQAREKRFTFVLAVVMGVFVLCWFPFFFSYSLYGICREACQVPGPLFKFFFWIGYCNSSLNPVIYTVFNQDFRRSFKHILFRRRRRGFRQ

[7] = blockers of RIG-like receptor reporter activation – cell-based, Sendai virus stimulus, luciferase, 10K MLSCN set, TLR/RLR signaling modifier project, primary screen (AID 602276;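 active = inhibition at or above 50% at 10 µM; inactive = inhibition below 50%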;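 also: firefly luciferase from ISG56 promoter only with Renilla not read in this screen; 0% = Sendai virus plus DMSO and 100% = medium plus DMSO without virus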); conditions: HEK293 RL24 IRF3 luciferase reporter, at 10 µM, stronger effect = higher value
[8] = TLR3 IRF3 reporter activation blockers – cell-based, poly I:C stimulus, luciferase, 10K MLSCN set, primary screen (AID 602277;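 active = inhibition of the reporter signal at or above 50%; inactive = inhibition below 50%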); conditions: HEK293-TLR3 RL24 IRF3 luciferase reporter, at 10 µM, stronger effect = higher value

Row | Structure (SMILES) | cell count [1] | inhibition [1] | inhibition of aggregation [2] | nuclei count [2] | inhibition [3] | nuclei count [3] | fluorescence slope [4] | NADPH fluorescence slope [5] | slope [6] | inhibition [7] | inhibition [8]
1 | CC(=O)c1cc2c(cc1NC(=O)CN1CCN(C(=O)c3ccco3)CC1)OCO2 | 410 | -6.1% (inactive) | 13.3% (inactive) | 44.6% | -58.5% (inactive) | 113% | -0.548 (inactive) | -3.4e-05 (inactive) | 0.00807 (inactive) | 4.38% (inactive) | 25.7% (inactive)
2 | COc1ccc(N(CC(=O)N2CCCCC2)S(=O)(=O)c2ccccc2)c(OC)c1 | 622 | -7.8% (inactive) | -4.8% (inactive) | 104% | -218% (inactive) | 132% | -0.278 (inactive) | -7.4e-06 (inactive) | 0.00613 (inactive) | 12% (inactive) | 26.9% (inactive)
3 | Cc1cc(Cl)ccc1NC(=O)CSc1nnc(Cc2cccs2)n1Cc1ccco1 | 270 | -4.3% (inactive) | 27.5% (inactive) | 74.6% | -32.8% (inactive) | 102% | -0.494 (inactive) | -5e-05 (inactive) | 0.00645 (inactive) | 17.4% (inactive) | 32.2% (inactive)
4 | O=C(c1sc2ccccc2c1Cl)N(Cc1cccs1)C1CCS(=O)(=O)C1 (stereo not drawn) | 677 | 4.4% (inactive) | 17.9% (inactive) | 90.3% | 10.4% (inactive) | 108% | -0.579 (inactive) | -2.7e-05 (inactive) | 0.00741 (inactive) | 10.4% (inactive) | 32.5% (inactive)
5 | O=C(CC1Oc2ccccc2NC1=O)NCCCN1CCOCC1 (stereo not drawn) | 620 | 6.1% (inactive) | -1.6% (inactive) | 112% | 24.8% (inactive) | 100% | -0.56 (inactive) | -1.9e-05 (inactive) | 0.00542 (inactive) | 8.81% (inactive) | 38.3% (inactive)
6 | O=C(NCCCN1CCCC1=O)C1CCN(S(=O)(=O)N2CCOCC2)CC1 | 195 | 25.3% (active) | 17.1% (inactive) | 94.9% | 27.7% (inactive) | 81.9% | -0.362 (inactive) | -4.9e-05 (inactive) | 0.00575 (inactive) | -12.7% (inactive) | -7.16% (inactive)
7 | Cc1ccccc1NS(=O)(=O)c1cc(C(=O)N2CCCC2)ccc1C | 481 | -7.1% (inactive) | 16.1% (inactive) | 86.1% | 9.5% (inactive) | 94.2% | -0.601 (inactive) | -3.9e-05 (inactive) | 0.00473 (inactive) | -10.7% (inactive) | 6.74% (inactive)
8 | COc1ccc(OC)c(S(=O)(=O)Nc2ccc(O)c3ccccc23)c1 | 382 | -10.1% (inactive) | -0.8% (inactive) | 93% | -13.9% (inactive) | 114% | -0.416 (inactive) | -6.5e-05 (inactive) | 0.00306 (inactive) | 14.9% (inactive) | 53.2% (active)
9 | CCn1cc(C(=O)OCc2ccc(F)cc2)c(=O)c2ccc(C)nc21 | 360 | 0.4% (inactive) | -17.1% (inactive) | 102% | -16.9% (inactive) | 98% | -0.428 (inactive) | -2.4e-05 (inactive) | 0.00561 (inactive) | 11.6% (inactive) | -3.06% (inactive)
10 | CCCc1cc(C(=O)Nc2sc(C)c(C)c2C(=O)OCC)no1 | 856 | 2.3% (inactive) | 2.1% (inactive) | 126% | -79.7% (inactive) | 114% | -0.229 (inactive) | -5.5e-06 (inactive) | 0.00716 (inactive) | 8.68% (inactive) | 31.8% (inactive)
11 | CC(=O)N(CCc1ccccc1C)Cc1cc2cc3c(cc2[nH]c1=O)OCO3 | 251 | 12.1% (inactive) | 1.2% (inactive) | 86.1% | -68.1% (inactive) | 116% | -0.592 (inactive) | -6.2e-05 (inactive) | 0.00459 (inactive) | 8.48% (inactive) | 15.6% (inactive)
12 | O=C(NCc1cccs1)C(Cc1ccccc1)n1cccc1 (stereo not drawn) | 602 | -6.3% (inactive) | 6.2% (inactive) | 95.4% | -25.8% (inactive) | 115% | -0.614 (inactive) | -5.2e-05 (inactive) | 0.00634 (inactive) | 1.52% (inactive) | 26.2% (inactive)
13 | CC1CCc2nn(CC(=O)NCc3ccc(F)cc3)cc2C1 (stereo not drawn) | 919 | 1.2% (inactive) | -5.6% (inactive) | 112% | -72.4% (inactive) | 119% | -0.628 (inactive) | -3.4e-06 (inactive) | 0.00689 (inactive) | -0.348% (inactive) | 20.2% (inactive)
14 | CC(=O)c1ccc(NC(=O)CCc2c(C)nc3ncnn3c2C)cc1 | 363 | 0% (inactive) | 11.4% (inactive) | 103% | -31.1% (inactive) | 113% | -0.498 (inactive) | -2.9e-05 (inactive) | 0.00573 (inactive) | -9.29% (inactive) | -11.6% (inactive)
15 | Cc1nnc(N(C)C(=O)c2cccnc2)s1 | 704 | -7.5% (inactive) | 8.5% (inactive) | 109% | -47.1% (inactive) | 109% | -0.547 (inactive) | 3.7e-05 (inactive) | 0.0062 (inactive) | -6.83% (inactive) | -1.4% (inactive)
16 | O=C(CSc1nnc(Cn2c(=O)sc3ccccc32)n1-c1ccccc1)Nc1nccs1 | 645 | 1.8% (inactive) | 9.1% (inactive) | 110% | -7.4% (inactive) | 104% | -0.58 (inactive) | -2.9e-05 (inactive) | 0.00712 (inactive) | 2.86% (inactive) | 16.4% (inactive)
17 | O=C(NCc1ccco1)c1cccc(-c2nnc(-c3ccccc3)o2)c1 | 320 | -6% (inactive) | 5.1% (inactive) | 122% | -78.1% (inactive) | 124% | -0.422 (inactive) | -6.2e-05 (inactive) | 0.00529 (inactive) | 18.5% (inactive) | -23.1% (inactive)
18 | Cc1ccc(Nc2cc(-n3nc(C)cc3C)ncn2)cc1 | 378 | 5.2% (inactive) | -9.7% (inactive) | 99.7% | -14.1% (inactive) | 101% | -0.442 (inactive) | -3.4e-05 (inactive) | 0.00717 (inactive) | -0.371% (inactive) | -15.8% (inactive)
19 | NS(=O)(=O)c1ccc(NC(=O)N[C@@H](Cc2ccccc2)C(=O)O)cc1 | 292 | -0.8% (inactive) | 5.2% (inactive) | 104% | 16.6% (inactive) | 99.7% | -0.485 (inactive) | -4.3e-05 (inactive) | 0.00476 (inactive) | 10.6% (inactive) | 16.6% (inactive)
20 | COc1cccc(C(=O)Nc2c(C(N)=O)oc3ccccc23)c1 | 702 | -14.6% (inactive) | 28.5% (inactive) | 89.2% | -34.6% (inactive) | 121% | -0.545 (inactive) | -4.8e-05 (inactive) | 0.00682 (inactive) | 10.6% (inactive) | 25.5% (inactive)
21 | CC(=O)NC1(C(F)(F)F)NC(=O)N(CC(C)C)C1=O (stereo not drawn) | 359 | 4% (inactive) | -8.3% (inactive) | 97.6% | -30.2% (inactive) | 101% | -0.5 (inactive) | 2e-05 (inactive) | 0.00596 (inactive) | -14.7% (inactive) | 14% (inactive)
22 | CCOC(=O)c1sc(NC(=O)COC(=O)Cn2cnc3ccccc32)c(C(=O)OCC)c1C | 398 | 4.3% (inactive) | 2.6% (inactive) | 90.6% | -109% (inactive) | 115% | -0.613 (inactive) | -3e-05 (inactive) | 0.00913 (inactive) | 13.7% (inactive) | -7.45% (inactive)
23 | CC(=O)Nc1cccc(NC(=O)CSc2nn3c(=O)c(C)nnc3s2)c1 | 577 | 5.2% (inactive) | 9.9% (inactive) | 97.9% | -0.3% (inactive) | 95.8% | -0.454 (inactive) | -5.9e-05 (inactive) | 0.00534 (inactive) | 2.45% (inactive) | 20.4% (inactive)
24 | Cc1ccc(-c2cc(C(F)F)n3ncc(C(=O)N4CCN(c5ccccn5)CC4)c3n2)cc1 | 829 | -1.7% (inactive) | 9.3% (inactive) | 85.3% | -56.7% (inactive) | 120% | -0.514 (inactive) | -3e-05 (inactive) | 0.00598 (inactive) | 17.4% (inactive) | 42.8% (inactive)
25 | Cc1cc(C)cc(NC(=O)c2nnn(Cc3cc(C)ccc3C)c2N)c1 | 598 | 8.7% (inactive) | -15.9% (inactive) | 90.3% | -5.5% (inactive) | 125% | -0.564 (inactive) | -3.4e-05 (inactive) | 0.00689 (inactive) | 44.9% (inactive) | 14.5% (inactive)
26 | Cc1cc(=O)[nH]c(S/C=C/c2ccccc2)n1 | 427 | -1.8% (inactive) | -8.6% (inactive) | 103% | 1.2% (inactive) | 80.7% | -0.603 (inactive) | -2e-05 (inactive) | 0.00593 (inactive) | -28.9% (inactive) | -89.2% (inactive)
27 | CN(C)Cc1cn(CCC(=O)O)c2ccccc12 | 331 | 5.3% (inactive) | -18.2% (inactive) | 90.8% | 9.1% (inactive) | 103% | -0.481 (inactive) | 4.3e-05 (inactive) | 0.00704 (inactive) | -16.1% (inactive) | 19.4% (inactive)
28 | CCn1ncc(C2=NOC(C(=O)Nc3ccc4c(c3)OCO4)C2)c1C (stereo not drawn) | 640 | -0.3% (inactive) | 0.2% (inactive) | 99.9% | -156% (inactive) | 112% | -0.5 (inactive) | -0.000277 (inactive) | 0.00345 (inactive) | -17.8% (inactive) | -34% (inactive)
